In PubChem BioAssay (NCI):
About 83,000 compounds went through this panel and 20% of them were active in at least one assay; those are over-represented in the sample as a whole.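 Activity criterion: percent growth below 10, measured after cells in 96-well plates were exposed to a single compound concentration for 48 hours.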 Values without a mark were called inactive. Activity calls are given as the source filed them.

Key:
Assay in all cases: NCI-60 one-dose screen, 48 h (100 = growth as untreated, 0 = no growth, -100 = all killed)
Conditions in all cases: 10 µM unless noted
SR leukemia = test system: SR leukemia
OVCAR-8 ovarian = test system: OVCAR-8 ovarian
OVCAR-5 ovarian = test system: OVCAR-5 ovarian
OVCAR-4 ovarian = test system: OVCAR-4 ovarian
SK-OV-3 ovarian = test system: SK-OV-3 ovarian
IGROV1 ovarian = test system: IGROV1 ovarian
OVCAR-3 ovarian = test system: OVCAR-3 ovarian
HS 578T breast = test system: HS 578T breast
NCI/ADR-RES ovarian = test system: NCI/ADR-RES ovarian
T-47D breast = test system: T-47D breast
BT-549 breast = test system: BT-549 breast
MDA-MB-435 melanoma = test system: MDA-MB-435 melanoma
SW-620 colon = test system: SW-620 colon
MCF7 breast = test system: MCF7 breast
HCT-116 colon = test system: HCT-116 colon
HCC-2998 colon = test system: HCC-2998 colon
KM12 colon = test system: KM12 colon

CCN(CC)CCNC(=O)n1cc(-c2ccncc2)c(-c2cc(Cl)cc(OC)c2)n1
growth (SR leukemia): 51% | growth (OVCAR-8 ovarian): 27.7% | growth (OVCAR-5 ovarian): 88.4% | growth (OVCAR-4 ovarian): 70.4% | growth (SK-OV-3 ovarian): 47.8% | growth (IGROV1 ovarian): 86% | growth (OVCAR-3 ovarian): 94.3% | growth (HS 578T breast): 88% | growth (NCI/ADR-RES ovarian): 86% | growth (T-47D breast): 87.3% | growth (BT-549 breast): 95.6% | growth (MDA-MB-435 melanoma): 83.5% | growth (SW-620 colon): 100% | growth (MCF7 breast): 87.7% | growth (HCT-116 colon): 85.5% | growth (HCC-2998 colon): 113% | growth (KM12 colon): 98.3%

CCOC(=O)C1C(=O)C=C(c2cc(OC)c(OC)c(OC)c2)CC1c1sc(N(C)Cc2ccccc2)nc1Cl (stereo unspecified)
growth (SR leukemia): 80.8% | growth (OVCAR-8 ovarian): 82% | growth (OVCAR-5 ovarian): 101% | growth (OVCAR-4 ovarian): 86.8% | growth (SK-OV-3 ovarian): 85.2% | growth (IGROV1 ovarian): 95.6% | growth (OVCAR-3 ovarian): 91.6% | growth (HS 578T breast): 55.9% | growth (NCI/ADR-RES ovarian): 86.3% | growth (T-47D breast): 66.6% | growth (BT-549 breast): 92.1% | growth (MDA-MB-435 melanoma): 95.1% | growth (SW-620 colon): 95.7% | growth (MCF7 breast): 77.4% | growth (HCT-116 colon): 72.6% | growth (HCC-2998 colon): 105% | growth (KM12 colon): 93.6%

O=C(Nc1ccccc1)c1cc2ccccc2s1
growth (SR leukemia): 82.1% | growth (OVCAR-8 ovarian): 96.9% | growth (OVCAR-5 ovarian): 81.7% | growth (OVCAR-4 ovarian): 60% | growth (SK-OV-3 ovarian): 99.4% | growth (IGROV1 ovarian): 87.3% | growth (OVCAR-3 ovarian): 105% | growth (HS 578T breast): 98.5% | growth (NCI/ADR-RES ovarian): 94.4% | growth (T-47D breast): 38.1% | growth (BT-549 breast): 95.9% | growth (MDA-MB-435 melanoma): 109% | growth (SW-620 colon): 101% | growth (MCF7 breast): 46.8% | growth (HCT-116 colon): 75.8% | growth (HCC-2998 colon): 48.9% | growth (KM12 colon): 29.8%

CC(C)OC1OC(OC(C)C)C(OC(C)C)OC1OC(C)C (stereo unspecified)
growth (SR leukemia): 100% | growth (OVCAR-8 ovarian): 94.4% | growth (OVCAR-5 ovarian): 102% | growth (OVCAR-4 ovarian): 88.9% | growth (SK-OV-3 ovarian): 113% | growth (IGROV1 ovarian): 93.9% | growth (OVCAR-3 ovarian): 99.5% | growth (HS 578T breast): 101% | growth (NCI/ADR-RES ovarian): 105% | growth (T-47D breast): 115% | growth (BT-549 breast): 102% | growth (MDA-MB-435 melanoma): 110% | growth (SW-620 colon): 96.2% | growth (MCF7 breast): 103% | growth (HCT-116 colon): 88.5% | growth (HCC-2998 colon): 121% | growth (KM12 colon): 95.2%

CCCCOc1nc2ccccc2cc1/C=C/c1cc(/C=C/c2cc3ccccc3nc2OCCCC)n(-c2ccccc2)n1
growth (SR leukemia): 98.7% | growth (OVCAR-8 ovarian): 95.9% | growth (OVCAR-5 ovarian): 102% | growth (OVCAR-4 ovarian): 109% | growth (SK-OV-3 ovarian): 92.6% | growth (IGROV1 ovarian): 97.9% | growth (OVCAR-3 ovarian): 107% | growth (HS 578T breast): 87.6% | growth (NCI/ADR-RES ovarian): 106% | growth (T-47D breast): 102% | growth (BT-549 breast): 93.2% | growth (MDA-MB-435 melanoma): 108% | growth (SW-620 colon): 101% | growth (MCF7 breast): 99.1% | growth (HCT-116 colon): 93.1% | growth (HCC-2998 colon): 119% | growth (KM12 colon): 103%

COc1cc(-c2nn(C(=O)NCCN3CCN(C)CC3)cc2-c2ccncc2)ccc1Cl
growth (SR leukemia): 77.5% | growth (OVCAR-8 ovarian): 24.5% | growth (OVCAR-5 ovarian): 84.6% | growth (OVCAR-4 ovarian): 78% | growth (SK-OV-3 ovarian): 55.1% | growth (IGROV1 ovarian): 75% | growth (OVCAR-3 ovarian): 97.2% | growth (HS 578T breast): 76.9% | growth (NCI/ADR-RES ovarian): 82.4% | growth (T-47D breast): 62.2% | growth (BT-549 breast): 88.1% | growth (MDA-MB-435 melanoma): 80.4% | growth (SW-620 colon): 111% | growth (MCF7 breast): 76.5% | growth (HCT-116 colon): 76.9% | growth (HCC-2998 colon): 93.7% | growth (KM12 colon): 96.4%

Clc1ccc(-c2cnc3nonc3n2)s1
growth (SR leukemia): 38.4% | growth (OVCAR-8 ovarian): 67.3% | growth (OVCAR-5 ovarian): 91.5% | growth (OVCAR-4 ovarian): 89.9% | growth (SK-OV-3 ovarian): 98.1% | growth (IGROV1 ovarian): 71.3% | growth (OVCAR-3 ovarian): 23.1% | growth (HS 578T breast): 90.3% | growth (NCI/ADR-RES ovarian): 98.5% | growth (T-47D breast): 58.4% | growth (BT-549 breast): 93.8% | growth (MDA-MB-435 melanoma): -10.6% (active) | growth (SW-620 colon): 82.6% | growth (MCF7 breast): 38.7% | growth (HCT-116 colon): 67% | growth (HCC-2998 colon): 109% | growth (KM12 colon): 77.1%

CCOC(=O)CCN(CCC(=O)OCC)c1ccccc1
growth (SR leukemia): 104% | growth (OVCAR-8 ovarian): 94.5% | growth (OVCAR-5 ovarian): 92.2% | growth (OVCAR-4 ovarian): 113% | growth (SK-OV-3 ovarian): 87.1% | growth (IGROV1 ovarian): 87.4% | growth (OVCAR-3 ovarian): 85.2% | growth (HS 578T breast): 106% | growth (NCI/ADR-RES ovarian): 105% | growth (T-47D breast): 95.7% | growth (BT-549 breast): 97.9% | growth (MDA-MB-435 melanoma): 124% | growth (SW-620 colon): 103% | growth (MCF7 breast): 101% | growth (HCT-116 colon): 95.4% | growth (HCC-2998 colon): 119% | growth (KM12 colon): 93.5%

CCN1CCN(Cc2ccc(NC(=O)Nc3ccc(-n4ccc5c(NC(=O)c6ccccc6)nccc54)cc3)cc2C(F)(F)F)CC1
growth (SR leukemia): -30.9% (active) | growth (OVCAR-8 ovarian): -28.5% (active) | growth (OVCAR-5 ovarian): 30.7% | growth (OVCAR-4 ovarian): 78.8% | growth (SK-OV-3 ovarian): 62.7% | growth (IGROV1 ovarian): 43.9% | growth (OVCAR-3 ovarian): -51.9% (active) | growth (HS 578T breast): 74.1% | growth (NCI/ADR-RES ovarian): 27.8% | growth (T-47D breast): 75.6% | growth (BT-549 breast): 68.5% | growth (MDA-MB-435 melanoma): -61.5% (active) | growth (SW-620 colon): -11.9% (active) | growth (MCF7 breast): -90% (active) | growth (HCT-116 colon): -83.6% (active) | growth (HCC-2998 colon): 68.3% | growth (KM12 colon): 14.3%

CN(C)CCNC(=O)n1cc(-c2ccncc2)c(-c2cc(O)cc(Cl)c2)n1
growth (SR leukemia): 29.6% | growth (OVCAR-8 ovarian): 86.9% | growth (OVCAR-5 ovarian): 106% | growth (OVCAR-4 ovarian): 118% | growth (SK-OV-3 ovarian): 90.8% | growth (IGROV1 ovarian): 107% | growth (OVCAR-3 ovarian): 109% | growth (HS 578T breast): 93.3% | growth (NCI/ADR-RES ovarian): 100% | growth (T-47D breast): 106% | growth (BT-549 breast): 102% | growth (MDA-MB-435 melanoma): 51.1% | growth (SW-620 colon): 109% | growth (MCF7 breast): 102% | growth (HCT-116 colon): 86.2% | growth (HCC-2998 colon): 119% | growth (KM12 colon): 106%

COc1cc(CN2CCC(N3CCCC3=O)c3ccccc32)cc(OC)c1OC (stereo unspecified)
growth (SR leukemia): 59.1% | growth (OVCAR-8 ovarian): 84.2% | growth (OVCAR-5 ovarian): 103% | growth (OVCAR-4 ovarian): 41.3% | growth (SK-OV-3 ovarian): 100% | growth (IGROV1 ovarian): 90.5% | growth (OVCAR-3 ovarian): 100% | growth (HS 578T breast): 88.3% | growth (NCI/ADR-RES ovarian): 67.3% | growth (T-47D breast): 68.3% | growth (BT-549 breast): 124% | growth (MDA-MB-435 melanoma): 90.4% | growth (SW-620 colon): 92.3% | growth (MCF7 breast): 70.9% | growth (HCT-116 colon): 68.8% | growth (HCC-2998 colon): 93.2% | growth (KM12 colon): 97.1%

N#Cc1ccc(-c2ccc(-c3cccs3)o2)cc1F
growth (SR leukemia): 85% | growth (OVCAR-8 ovarian): 64.2% | growth (OVCAR-5 ovarian): 101% | growth (OVCAR-4 ovarian): 77.5% | growth (SK-OV-3 ovarian): 52.1% | growth (IGROV1 ovarian): 82.4% | growth (OVCAR-3 ovarian): 80.5% | growth (HS 578T breast): 51.2% | growth (NCI/ADR-RES ovarian): 72.1% | growth (T-47D breast): 23.7% | growth (BT-549 breast): 78% | growth (MDA-MB-435 melanoma): 94.8% | growth (SW-620 colon): 98.5% | growth (MCF7 breast): 26.4% | growth (HCT-116 colon): 64.5% | growth (HCC-2998 colon): 91.5% | growth (KM12 colon): 83.2%

O=C(Nc1ccc(-n2ccc3c(NC(=O)c4ccccc4)nccc32)cc1)c1ccc(N2CCOCC2)c(C(F)(F)F)c1
growth (SR leukemia): 0.458% (active) | growth (OVCAR-8 ovarian): 23.6% | growth (OVCAR-5 ovarian): 56.8% | growth (OVCAR-4 ovarian): 59.8% | growth (SK-OV-3 ovarian): 30.3% | growth (IGROV1 ovarian): 27.2% | growth (OVCAR-3 ovarian): 15.7% | growth (HS 578T breast): 50% | growth (NCI/ADR-RES ovarian): 29% | growth (T-47D breast): 28.2% | growth (BT-549 breast): 28.5% | growth (MDA-MB-435 melanoma): 33.6% | growth (SW-620 colon): 30.5% | growth (MCF7 breast): 23.2% | growth (HCT-116 colon): 6.59% (active) | growth (HCC-2998 colon): 40.8% | growth (KM12 colon): 22.7%
